Assay results reported in PubChem BioAssay (NCATS).
Several values for one entry are separate records, joined by “and”; a condition that tells them apart may be missing. Identical values can stand only once. Inconclusive results are not listed. Activity calls are given as the source filed them. Calls come from the whole dose curve; as a rule, active = well fitted curve in the direction sought with a large enough effect; inconclusive = small, poorly fitted or top-dose-only effect, or another doubt; inactive = no such curve, though single readings can be large; an effect the other way counts as inactive or inconclusive.

Experiments:
[1] = biological target: Cellular tumor antigen p53 (Homo sapiens) (UniProt P04637); assay: Primary qHTS for small molecule compounds that upregulate eGFP-tagged delta133p53alpha (in N-terminal) cells. (AID 2060322); settings: NCI-H358 eGFP-delta133p53alpha fluorescence, 24 h; activation: hits give high values;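 note: 0% = DMSO vehicle and 100% = reference activator; nearly all actives have a fitted effect of over 75% in size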
Outline: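 NCI-H358 cells pre-induced 24 h with 10 ng/ml doxycycline to express N-terminal eGFP-delta133p53alpha, then dosed 24 h at 37C without doxycycline; fixed, Hoechst-stained, GFP intensity by laser scanning cytometry, normalized to DMSO (0%) and 57.5 uM 5-azacytidine (100%).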

[2] = biological target: Aldehyde dehydrogenase, mitochondrial (Homo sapiens) (UniProt P05091); assay: qHTS for Inhibitors of the Aldehyde Dehydrogenase Family (ALDH2) Primary screen (AID 2061308); settings: ALDH2 enzyme inhibition qHTS, 1536-well; series mostly up to 56 µM;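 note: plate controls were vehicle for no effect and reference inhibitor for full effect; nearly all actives have a fitted effect of over 55% in size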
[3] = biological target: Retinaldehyde dehydrogenase 3 (Homo sapiens) (UniProt P47895); assay: qHTS for Inhibitors of the Aldehyde Dehydrogenase Family (ALDH1A3) Validation screen (AID 2061312); settings: ALDH1A3 enzyme inhibition qHTS validation, fluorescence; series mostly up to 84.7 µM; note: nearly all actives have a fitted effect of over 45% in size; note: potency is the fitted concentration of half-maximal effect
[4] = biological target: Retinaldehyde dehydrogenase 3 (Homo sapiens) (UniProt P47895); assay: qHTS for Inhibitors of the Aldehyde Dehydrogenase Family (ALDH1A3) Primary screen (AID 2061315); settings: ALDH inhibition qHTS; series mostly up to 56 µM;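 note: plate controls were DMSO vehicle for no effect and reference inhibitor for full effect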

Sequence of Cellular tumor antigen p53 (Homo sapiens) (P04637 whole entry, looked up): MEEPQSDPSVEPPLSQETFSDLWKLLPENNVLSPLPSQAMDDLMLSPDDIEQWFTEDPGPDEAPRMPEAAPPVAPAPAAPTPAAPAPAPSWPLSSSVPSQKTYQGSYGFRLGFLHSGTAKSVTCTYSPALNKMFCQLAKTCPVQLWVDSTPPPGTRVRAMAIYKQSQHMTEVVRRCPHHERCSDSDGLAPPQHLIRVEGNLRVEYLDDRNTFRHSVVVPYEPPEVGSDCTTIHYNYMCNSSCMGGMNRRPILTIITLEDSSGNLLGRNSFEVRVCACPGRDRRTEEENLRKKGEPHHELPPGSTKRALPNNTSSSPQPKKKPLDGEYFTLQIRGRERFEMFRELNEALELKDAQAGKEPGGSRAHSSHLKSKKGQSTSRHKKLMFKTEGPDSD

COc1ccc(C(=O)NCc2cc(C(C)C)no2)cc1OC1CCN(C)CC1
inactive: activation [1] 4.77% | Potency [2] | Potency [3] | Potency [4]

CC(=O)c1ccc2c(c1)[C@H](NC(=O)c1ccc(F)c(Cl)c1)[C@H](O)C(C)(C)O2
inactive: activation [1] 7.16% | Potency [2] | Potency [3] | Potency [4]

COc1ccccc1N1CCN(CC[C@@](C)(C(=O)C2CCCCC2)c2ccccc2)CC1
inactive: activation [1] 8.11% | Potency [2] | Potency [3] | Potency [4]

O=C(Nc1ccc(F)cc1)N1CCc2ccccc2C1c1ccc(C(F)(F)F)cc1 (centres undefined)
inactive: activation [1] 13.4% | Potency [2] | Potency [3] | Potency [4]

O=C(NC1CCN(CC(F)(F)F)CC1)c1ccc(-c2cccc(F)c2)nc1
inactive: activation [1] -16.7% | Potency [2] | Potency [3] | Potency [4]

O=C(OC(C(F)(F)F)C(F)(F)F)N1CCN(Cc2cccc(Oc3ccccc3)c2)CC1
inactive: activation [1] 1.43% | Potency [2] | Potency [3] | Potency [4]

COc1cccc(OC)c1-c1nc(C(=O)N[C@@H](CC(C)C)C(=O)O)cn1-c1ccnc2cc(Cl)ccc12
inactive: activation [1] -8.59% | Potency [2] | Potency [3] | Potency [4]

CN(C1CCc2c(c3ccccc3n2CC(=O)O)C1)S(=O)(=O)c1ccc(F)cc1 (centres undefined)
inactive: activation [1] -3.55% and 0% and -0.955% | Potency [2] | Potency [3] | Potency [4]

Oc1ccc([C@H]2COc3cc(O)ccc3C2)cc1
inactive: activation [1] -10.5% | Potency [2] | Potency [3] | Potency [4]

CCOC(=O)c1ccc(NC2CCCCC2)c(N)c1
inactive: activation [1] -6.21% | Potency [2] | Potency [3] | Potency [4]

CC(C)[C@@H](c1ccc(C(F)(F)F)cc1CN(Cc1cc(C(F)(F)F)cc(C(F)(F)F)c1)c1nnn(C)n1)N1CCC(C(=O)O)CC1
inactive: activation [1] 6.68% | Potency [2] | Potency [3] | Potency [4]

CNC(=O)c1ccc2c(c1)CCO[C@H]2CCN1CCN(c2ccc(OC)cc2)CC1
inactive: activation [1] -25.3% | Potency [2] | Potency [3] | Potency [4]

CC(C)(F)C[C@@H](N[C@@H](c1ccc(-c2ccc(S(C)(=O)=O)cc2)cc1)C(F)(F)F)C(=O)NC1(C#N)CC1
inactive: activation [1] -8.11% | Potency [2] | Potency [3] | Potency [4]

CC(=O)N(C)C1(c2ccccc2)CCN(CCC[C@]2(c3ccc(Cl)c(Cl)c3)CCCN(C(=O)c3ccccc3)C2)CC1
inactive: activation [1] 16.9% | Potency [2] | Potency [3] | Potency [4]

CCOC(=O)Nc1cc(-c2ccc(C)c(NS(C)(=O)=O)c2)nn2c(C)nnc12
inactive: activation [1] 22.9% | Potency [2] | Potency [3] | Potency [4]

Cc1cccc(C)c1OCc1cc(C(=O)N2CCC(c3ccncc3)CC2)no1
inactive: activation [1] 0.955% | Potency [2] | Potency [3] | Potency [4]

CC(C)(C)C(=O)C(Oc1ccc(Cl)cc1)n1ccnc1 (centres undefined)
inactive: activation [1] -37.9% and -2.39% | Potency [2] | Potency [3] | Potency [4]

Cc1ccc2nc(N)[nH]c(=O)c2c1Sc1ccncc1
active: Potency [3] 7.94 µM
inactive: activation [1] -10% and -17.7% | Potency [2] | Potency [4]

O=C1N=C(N2CCOCC2)CN1c1ccc(Cl)cc1
inactive: activation [1] -6.21% | Potency [2] | Potency [3] | Potency [4]

CCN1C[C@H](C)n2c(c(O)c3c(=O)n(Cc4ccc(F)c(Cl)c4)nc(C(=O)NC)c32)C1=O
inactive: activation [1] -11.2% and 13.4% and -6.68% | Potency [2] | Potency [3] | Potency [4]

OCC(Cc1ccccc1)Nc1nc(Oc2ccc3c(c2)CCC3)nc2c1ncn2Cc1ccc(-c2ccccc2)cc1 (centres undefined)
inactive: activation [1] 6.21% | Potency [2] | Potency [3] | Potency [4]

O=C(CCc1nnc2n(Cc3ccc(Cl)cc3)c(=O)c3ccccc3n12)NCCC1=CCCCC1
inactive: activation [1] 4.3% | Potency [2] | Potency [3] | Potency [4]

CCN=C1N[C@@H]2[C@@H](O)[C@H](O)[C@@H](CO)O[C@@H]2S1
inactive: activation [1] 1.43% | Potency [2] | Potency [3] | Potency [4]

CC(=O)SCC(=O)c1ccc(NS(=O)(=O)c2ccc(OCCCN(C)C)cc2)nc1
inactive: activation [1] 10% | Potency [2] | Potency [3] | Potency [4]

O=C(COc1ccc2ccccc2c1Br)Nc1cccnc1
inactive: activation [1] -15.8% | Potency [2] | Potency [3] | Potency [4]

CC(C)(C[C@@](O)(Cc1cc2ccncc2[nH]1)C(F)(F)F)c1cc(F)ccc1O
inactive: activation [1] 13.4% | Potency [2] | Potency [3] | Potency [4]
